Drawing on PMC7862700, “An all-to-all approach to the identification of sequence-specific readers for epigenetic DNA modifications on cytosine”, this text covers binding signal for one sequence.

What all share (test): DAPPL (digital affinity profiling via proximity ligation, sequencing); 10 mM Tris-HCl pH 7.5, 50 mM NaCl, 1 mM DTT, 4% glycerol, room temperature, 30 min; GST-TFs on glutathione beads, 16-mer random dsDNA library, 0.1% formaldehyde crosslink after washing; high values mean tight binding
The target of test [1] is T1, FLI1 (Homo sapiens, UniProt Q01543 1-452).
T1 sequence: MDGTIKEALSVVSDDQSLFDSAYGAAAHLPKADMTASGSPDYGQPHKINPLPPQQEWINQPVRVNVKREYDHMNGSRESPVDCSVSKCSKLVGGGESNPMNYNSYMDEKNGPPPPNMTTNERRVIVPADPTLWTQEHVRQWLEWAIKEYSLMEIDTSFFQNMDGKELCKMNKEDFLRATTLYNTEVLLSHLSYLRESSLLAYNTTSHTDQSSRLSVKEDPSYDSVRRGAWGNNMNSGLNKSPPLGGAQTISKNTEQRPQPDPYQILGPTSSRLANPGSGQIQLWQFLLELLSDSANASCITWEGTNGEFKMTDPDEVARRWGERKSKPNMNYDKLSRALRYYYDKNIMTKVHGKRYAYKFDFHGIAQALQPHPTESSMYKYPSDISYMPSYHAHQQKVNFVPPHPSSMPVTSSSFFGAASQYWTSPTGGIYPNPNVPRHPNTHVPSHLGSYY
The following applies: protein: recombinant; tags: N-terminal GST; dsDNA, one strand shown. In a few lines: (§1)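 Pools of DNA-barcoded human transcription factors, expressed in yeast as GST fusions on glutathione beads and combined with a tag-only sample, were incubated with 200 nmole of a 16-mer random double-stranded DNA library. Incubation took 30 min at room temperature in Tris/NaCl/DTT/glycerol buffer and was followed by washing, 0.1% formaldehyde crosslinking, proximity ligation (BsaI/T4 ligase, 1 h, 37 °C), PCR amplification and sequencing on an Illumina NextSeq500. Binding signal is the ratio of a hexamer's read frequency for a factor to its frequency for the tag-only sample.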

Test [2] has as its target T2, ELK1 (Homo sapiens, UniProt P19419 1-428).
T2 sequence: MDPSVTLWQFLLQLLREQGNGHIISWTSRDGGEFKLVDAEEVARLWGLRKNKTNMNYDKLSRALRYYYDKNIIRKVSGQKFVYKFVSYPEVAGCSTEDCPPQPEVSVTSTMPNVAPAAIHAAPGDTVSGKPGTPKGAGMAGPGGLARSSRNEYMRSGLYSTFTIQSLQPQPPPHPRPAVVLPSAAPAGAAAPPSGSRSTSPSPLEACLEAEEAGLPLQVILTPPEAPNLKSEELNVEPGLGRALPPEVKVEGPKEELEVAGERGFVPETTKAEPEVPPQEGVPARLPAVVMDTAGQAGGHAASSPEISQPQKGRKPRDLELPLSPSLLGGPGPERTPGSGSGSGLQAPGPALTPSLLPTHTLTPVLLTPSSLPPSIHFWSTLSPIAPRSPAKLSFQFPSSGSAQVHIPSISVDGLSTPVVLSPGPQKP
The following applies: protein: recombinant; tags: N-terminal GST; dsDNA, one strand shown. An outline of the steps:
as §1

The target in test [3] is T3, GABPA (Homo sapiens, UniProt Q06546 1-454).
T3 sequence: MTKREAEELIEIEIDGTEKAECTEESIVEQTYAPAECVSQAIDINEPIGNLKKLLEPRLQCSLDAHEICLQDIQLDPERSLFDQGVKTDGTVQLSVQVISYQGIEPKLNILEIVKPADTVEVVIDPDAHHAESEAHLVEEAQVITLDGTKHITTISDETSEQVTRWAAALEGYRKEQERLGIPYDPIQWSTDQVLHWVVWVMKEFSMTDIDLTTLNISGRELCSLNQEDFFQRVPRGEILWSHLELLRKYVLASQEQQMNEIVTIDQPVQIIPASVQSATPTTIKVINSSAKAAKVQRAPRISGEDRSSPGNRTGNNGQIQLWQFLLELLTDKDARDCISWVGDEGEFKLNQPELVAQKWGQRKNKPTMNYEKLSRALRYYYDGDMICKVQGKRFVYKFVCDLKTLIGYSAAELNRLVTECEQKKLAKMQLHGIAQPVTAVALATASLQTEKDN
The following applies: protein: recombinant; tags: N-terminal GST; dsDNA, one strand shown. In a few lines: as §1

Test [4] has as its target T4, ERG (Homo sapiens, UniProt P11308 1-479).
T4 sequence: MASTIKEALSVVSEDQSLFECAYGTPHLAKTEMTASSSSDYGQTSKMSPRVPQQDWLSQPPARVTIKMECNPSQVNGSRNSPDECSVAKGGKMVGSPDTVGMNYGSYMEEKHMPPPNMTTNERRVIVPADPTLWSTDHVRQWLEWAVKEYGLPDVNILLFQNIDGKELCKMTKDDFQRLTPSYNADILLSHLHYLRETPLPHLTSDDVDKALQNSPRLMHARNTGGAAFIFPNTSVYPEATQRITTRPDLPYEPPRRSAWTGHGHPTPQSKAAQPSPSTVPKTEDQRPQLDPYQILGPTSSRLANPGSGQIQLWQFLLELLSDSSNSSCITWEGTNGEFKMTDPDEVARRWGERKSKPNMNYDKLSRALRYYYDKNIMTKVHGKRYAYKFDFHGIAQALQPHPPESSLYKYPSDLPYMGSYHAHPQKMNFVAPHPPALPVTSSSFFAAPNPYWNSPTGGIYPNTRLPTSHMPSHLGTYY
The conditions noted are these: protein: recombinant; tags: N-terminal GST; dsDNA, one strand shown. In a few lines:
as §1

Test [5] addresses ELF1 (Homo sapiens, UniProt P32519 1-619). The conditions noted are these: protein: recombinant; tags: N-terminal GST; dsDNA, one strand shown. In a few lines:
as §1

Test [6] deals with T5, EHF (Homo sapiens, UniProt Q9NZC4 1-300).
T5 sequence: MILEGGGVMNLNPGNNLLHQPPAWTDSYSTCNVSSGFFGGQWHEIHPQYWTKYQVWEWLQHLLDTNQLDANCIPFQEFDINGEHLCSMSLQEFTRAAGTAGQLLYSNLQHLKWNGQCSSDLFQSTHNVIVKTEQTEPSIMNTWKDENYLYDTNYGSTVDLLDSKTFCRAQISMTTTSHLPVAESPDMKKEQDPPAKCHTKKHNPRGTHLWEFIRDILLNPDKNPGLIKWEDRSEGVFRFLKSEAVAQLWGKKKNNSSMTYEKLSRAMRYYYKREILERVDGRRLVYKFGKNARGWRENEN
The following applies: protein: recombinant; tags: N-terminal GST; dsDNA, one strand shown. An outline of the steps:
as §1

Test [7] addresses SPI1 (Homo sapiens, UniProt P17947 1-270). The conditions noted are these: protein: recombinant; tags: N-terminal GST; dsDNA, one strand shown. An outline of the steps: as §1
Test [8] deals with T6, ELK3 (Homo sapiens, UniProt P41970 1-407).
T6 sequence: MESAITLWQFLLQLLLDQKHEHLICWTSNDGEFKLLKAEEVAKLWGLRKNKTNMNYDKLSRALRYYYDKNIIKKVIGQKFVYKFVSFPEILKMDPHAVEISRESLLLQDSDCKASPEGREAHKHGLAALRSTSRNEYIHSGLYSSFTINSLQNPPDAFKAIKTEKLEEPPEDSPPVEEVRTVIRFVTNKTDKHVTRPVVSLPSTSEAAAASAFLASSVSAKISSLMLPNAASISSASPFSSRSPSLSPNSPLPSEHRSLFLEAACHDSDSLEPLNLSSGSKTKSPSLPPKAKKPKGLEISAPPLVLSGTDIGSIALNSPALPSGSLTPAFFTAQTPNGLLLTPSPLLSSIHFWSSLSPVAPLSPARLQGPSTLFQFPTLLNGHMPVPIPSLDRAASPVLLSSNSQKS
The following applies: protein: recombinant; tags: N-terminal GST; dsDNA, one strand shown. An outline of the steps:
as §1

Test [9] deals with T7, FEV (Homo sapiens, UniProt Q99581 1-238).
T7 sequence: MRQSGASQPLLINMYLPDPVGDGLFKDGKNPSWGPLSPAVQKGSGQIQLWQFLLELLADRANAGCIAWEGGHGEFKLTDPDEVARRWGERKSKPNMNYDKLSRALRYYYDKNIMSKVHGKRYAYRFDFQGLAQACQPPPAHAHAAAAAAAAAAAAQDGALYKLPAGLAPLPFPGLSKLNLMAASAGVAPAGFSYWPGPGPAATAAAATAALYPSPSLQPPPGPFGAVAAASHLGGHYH
The following applies: protein: recombinant; tags: N-terminal GST; dsDNA, one strand shown. An outline of the steps: as §1

Test [10] concerns the target ETV5 (Homo sapiens, UniProt P41161 1-510). The conditions noted are these: protein: recombinant; tags: N-terminal GST; dsDNA, one strand shown. In a few lines: as §1
Test [11] concerns the target HSF1 (Homo sapiens, UniProt Q00613 1-529). The following applies: protein: recombinant; tags: N-terminal GST; chain copies: 3; dsDNA, one strand shown. In a few lines:
as §1

Test [12] concerns the target T8, SPIC (Homo sapiens, UniProt Q8N5J4 1-248).
T8 sequence: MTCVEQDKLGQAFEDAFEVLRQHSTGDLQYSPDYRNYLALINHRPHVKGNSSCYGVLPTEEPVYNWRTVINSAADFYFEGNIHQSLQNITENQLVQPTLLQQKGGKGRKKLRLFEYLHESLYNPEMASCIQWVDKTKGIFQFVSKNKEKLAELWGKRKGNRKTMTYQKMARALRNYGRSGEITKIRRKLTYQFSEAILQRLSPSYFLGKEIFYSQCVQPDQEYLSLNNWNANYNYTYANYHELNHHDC
The conditions noted are these: protein: recombinant; tags: N-terminal GST; dsDNA, one strand shown. An outline of the steps: as §1

Test [13] concerns the target ELF4 (Homo sapiens, UniProt Q99607 1-663). The conditions noted are these: protein: recombinant; tags: N-terminal GST; dsDNA, one strand shown. An outline of the steps:
as §1

For test [14], the target named is T9, ELK4 (Homo sapiens, UniProt P28324-2 1-405).
T9 sequence: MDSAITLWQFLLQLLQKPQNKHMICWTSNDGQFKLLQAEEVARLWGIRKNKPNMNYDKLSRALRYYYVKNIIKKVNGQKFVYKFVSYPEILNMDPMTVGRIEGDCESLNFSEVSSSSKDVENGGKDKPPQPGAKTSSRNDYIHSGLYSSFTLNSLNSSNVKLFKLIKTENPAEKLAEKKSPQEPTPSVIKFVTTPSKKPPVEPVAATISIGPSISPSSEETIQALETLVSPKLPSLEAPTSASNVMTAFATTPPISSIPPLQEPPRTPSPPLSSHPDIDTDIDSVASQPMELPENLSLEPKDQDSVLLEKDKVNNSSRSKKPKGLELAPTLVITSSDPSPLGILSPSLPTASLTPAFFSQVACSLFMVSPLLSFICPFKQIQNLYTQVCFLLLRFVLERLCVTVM
The following applies: protein: recombinant; tags: N-terminal GST; dsDNA, one strand shown. An outline of the steps:
as §1

In test [15] the target is T10, ETV2 (Homo sapiens, UniProt O00321 1-342).
T10 sequence: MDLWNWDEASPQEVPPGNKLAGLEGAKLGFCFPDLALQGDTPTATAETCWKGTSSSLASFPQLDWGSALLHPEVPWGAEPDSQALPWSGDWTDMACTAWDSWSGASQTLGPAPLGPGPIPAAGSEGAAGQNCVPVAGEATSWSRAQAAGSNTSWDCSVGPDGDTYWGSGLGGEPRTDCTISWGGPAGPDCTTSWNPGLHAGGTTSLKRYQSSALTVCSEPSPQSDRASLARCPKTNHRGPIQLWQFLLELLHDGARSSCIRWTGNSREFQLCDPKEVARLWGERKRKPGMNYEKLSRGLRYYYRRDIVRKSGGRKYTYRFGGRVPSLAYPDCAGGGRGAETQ
The conditions noted are these: protein: recombinant; tags: N-terminal GST; dsDNA, one strand shown. An outline of the steps:
as §1

Test [16] concerns the target T11, ELF3 (Homo sapiens, UniProt P78545 1-371).
T11 sequence: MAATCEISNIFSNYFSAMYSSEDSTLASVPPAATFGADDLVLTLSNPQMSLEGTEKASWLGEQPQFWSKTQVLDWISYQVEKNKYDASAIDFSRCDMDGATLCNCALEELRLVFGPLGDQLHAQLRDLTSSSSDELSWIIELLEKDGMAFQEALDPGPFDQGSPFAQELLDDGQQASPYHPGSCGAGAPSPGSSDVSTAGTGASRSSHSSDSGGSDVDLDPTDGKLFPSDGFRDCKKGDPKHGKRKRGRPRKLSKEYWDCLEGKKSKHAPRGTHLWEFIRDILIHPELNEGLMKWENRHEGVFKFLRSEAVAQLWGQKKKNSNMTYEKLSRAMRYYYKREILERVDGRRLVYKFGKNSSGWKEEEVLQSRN
The conditions noted are these: protein: recombinant; tags: N-terminal GST; dsDNA, one strand shown. In a few lines: as §1

Test [17] deals with CRX (Homo sapiens, UniProt O43186 1-299). The following applies: protein: recombinant; tags: N-terminal GST; dsDNA, one strand shown. In a few lines: as §1
Test [18] addresses ETV1 (Homo sapiens, UniProt P50549 1-477). The conditions noted are these: protein: recombinant; tags: N-terminal GST; dsDNA, one strand shown. In a few lines: as §1

Sequence of ELF1 (P32519 whole entry): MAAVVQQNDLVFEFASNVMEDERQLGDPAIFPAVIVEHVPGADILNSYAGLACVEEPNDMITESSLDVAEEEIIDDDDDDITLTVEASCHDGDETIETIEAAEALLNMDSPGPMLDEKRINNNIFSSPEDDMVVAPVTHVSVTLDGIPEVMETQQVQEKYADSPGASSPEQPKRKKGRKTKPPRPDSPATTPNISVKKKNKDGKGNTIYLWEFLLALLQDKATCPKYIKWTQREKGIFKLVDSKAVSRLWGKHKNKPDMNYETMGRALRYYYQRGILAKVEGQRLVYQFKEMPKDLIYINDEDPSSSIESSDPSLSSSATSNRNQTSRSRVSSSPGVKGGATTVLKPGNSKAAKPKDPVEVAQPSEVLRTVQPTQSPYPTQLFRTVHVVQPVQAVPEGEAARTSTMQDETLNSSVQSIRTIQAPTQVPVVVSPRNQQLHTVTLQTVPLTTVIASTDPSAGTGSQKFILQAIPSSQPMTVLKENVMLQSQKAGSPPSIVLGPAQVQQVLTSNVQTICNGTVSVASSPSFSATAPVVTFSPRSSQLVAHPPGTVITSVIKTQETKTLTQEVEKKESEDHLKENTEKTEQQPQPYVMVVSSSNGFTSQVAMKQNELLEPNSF
Sequence of CRX (O43186 whole entry): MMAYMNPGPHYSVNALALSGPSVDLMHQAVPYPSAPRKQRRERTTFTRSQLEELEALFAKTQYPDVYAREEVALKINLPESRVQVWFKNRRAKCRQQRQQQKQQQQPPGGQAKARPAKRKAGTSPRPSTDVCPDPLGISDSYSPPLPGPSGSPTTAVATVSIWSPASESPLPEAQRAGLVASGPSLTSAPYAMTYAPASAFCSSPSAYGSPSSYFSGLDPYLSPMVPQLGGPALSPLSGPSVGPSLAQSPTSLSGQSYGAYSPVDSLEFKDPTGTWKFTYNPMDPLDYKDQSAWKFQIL
Sequence of HSF1 (Q00613 whole entry): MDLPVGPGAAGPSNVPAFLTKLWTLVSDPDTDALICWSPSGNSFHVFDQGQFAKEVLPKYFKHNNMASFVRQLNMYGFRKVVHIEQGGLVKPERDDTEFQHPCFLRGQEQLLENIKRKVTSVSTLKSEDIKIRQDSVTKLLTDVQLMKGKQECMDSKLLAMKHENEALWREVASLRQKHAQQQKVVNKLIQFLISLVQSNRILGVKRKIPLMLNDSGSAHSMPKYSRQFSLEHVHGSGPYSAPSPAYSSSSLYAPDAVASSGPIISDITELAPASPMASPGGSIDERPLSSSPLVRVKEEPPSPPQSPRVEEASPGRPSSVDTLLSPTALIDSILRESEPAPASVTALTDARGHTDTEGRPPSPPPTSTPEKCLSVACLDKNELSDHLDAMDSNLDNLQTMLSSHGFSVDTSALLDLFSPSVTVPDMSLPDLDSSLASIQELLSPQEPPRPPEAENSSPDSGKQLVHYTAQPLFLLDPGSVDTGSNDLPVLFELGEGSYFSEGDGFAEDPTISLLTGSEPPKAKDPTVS
Sequence of ETV5 (P41161 whole entry): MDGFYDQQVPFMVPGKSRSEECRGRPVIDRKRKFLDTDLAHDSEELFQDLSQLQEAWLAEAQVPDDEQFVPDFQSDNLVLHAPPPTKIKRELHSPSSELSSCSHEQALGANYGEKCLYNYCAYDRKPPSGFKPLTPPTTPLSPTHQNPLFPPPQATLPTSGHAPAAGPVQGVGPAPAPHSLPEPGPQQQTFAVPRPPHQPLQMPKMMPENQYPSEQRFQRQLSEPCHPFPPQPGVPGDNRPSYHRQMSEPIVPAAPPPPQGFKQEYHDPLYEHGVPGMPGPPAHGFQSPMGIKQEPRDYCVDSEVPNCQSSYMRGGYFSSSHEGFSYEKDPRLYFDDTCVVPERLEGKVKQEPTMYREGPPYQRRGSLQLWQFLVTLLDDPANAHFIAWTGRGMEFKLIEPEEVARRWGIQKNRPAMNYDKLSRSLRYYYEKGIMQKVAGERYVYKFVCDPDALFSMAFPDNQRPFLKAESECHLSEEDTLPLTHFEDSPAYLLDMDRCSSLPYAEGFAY
Sequence of ETV1 (P50549 whole entry): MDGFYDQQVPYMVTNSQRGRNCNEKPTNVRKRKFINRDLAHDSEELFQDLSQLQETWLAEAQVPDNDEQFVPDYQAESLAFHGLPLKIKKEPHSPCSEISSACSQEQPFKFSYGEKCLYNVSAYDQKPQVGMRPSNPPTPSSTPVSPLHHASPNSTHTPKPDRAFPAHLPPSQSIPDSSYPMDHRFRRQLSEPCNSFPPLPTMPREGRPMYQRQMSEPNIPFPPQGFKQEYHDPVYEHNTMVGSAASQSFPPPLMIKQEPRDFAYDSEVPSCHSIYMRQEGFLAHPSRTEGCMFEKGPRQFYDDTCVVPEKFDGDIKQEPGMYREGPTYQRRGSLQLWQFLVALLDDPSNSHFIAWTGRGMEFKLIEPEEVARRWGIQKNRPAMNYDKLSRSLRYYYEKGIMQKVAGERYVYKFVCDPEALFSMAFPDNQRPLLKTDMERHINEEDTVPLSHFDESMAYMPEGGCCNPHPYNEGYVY
Sequence of ELF4 (Q99607 whole entry): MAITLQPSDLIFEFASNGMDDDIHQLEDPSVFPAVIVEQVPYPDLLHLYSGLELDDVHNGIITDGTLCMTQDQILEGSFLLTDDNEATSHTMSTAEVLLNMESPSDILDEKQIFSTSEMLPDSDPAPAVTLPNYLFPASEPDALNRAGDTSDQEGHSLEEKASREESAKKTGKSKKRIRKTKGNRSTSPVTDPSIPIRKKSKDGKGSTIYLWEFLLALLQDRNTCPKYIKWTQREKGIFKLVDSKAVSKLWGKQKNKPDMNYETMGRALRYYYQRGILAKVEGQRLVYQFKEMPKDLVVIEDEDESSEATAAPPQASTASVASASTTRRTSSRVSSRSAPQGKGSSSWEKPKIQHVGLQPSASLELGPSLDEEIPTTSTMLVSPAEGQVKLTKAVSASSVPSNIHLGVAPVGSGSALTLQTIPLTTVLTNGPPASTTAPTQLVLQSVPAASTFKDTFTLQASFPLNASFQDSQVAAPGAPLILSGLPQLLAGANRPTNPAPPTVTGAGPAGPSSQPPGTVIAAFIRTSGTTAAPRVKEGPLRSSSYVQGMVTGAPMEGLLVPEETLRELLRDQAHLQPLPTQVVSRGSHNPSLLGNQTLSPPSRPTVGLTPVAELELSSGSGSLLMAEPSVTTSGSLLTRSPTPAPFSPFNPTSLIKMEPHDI

Take TACTGA: the binding signal in test [1] was 1.03 fold enrichment (6-mer frequency, TF over GST control); in test [2] it was 1.08 fold enrichment (6-mer frequency, TF over GST control); in [3], 1.06 fold enrichment (6-mer frequency, TF over GST control); in test [4], 1.03 fold enrichment (6-mer frequency, TF over GST control); in test [5] it was 1.13 fold enrichment (6-mer frequency, TF over GST control); in test [6], 1.13 fold enrichment (6-mer frequency, TF over GST control). Also, the binding signal is 1.02 fold enrichment (6-mer frequency, TF over GST control) in test [7]; 1.09 fold enrichment (6-mer frequency, TF over GST control) in test [8]; 1.03 fold enrichment (6-mer frequency, TF over GST control) in [9]; 1.13 fold enrichment (6-mer frequency, TF over GST control) in [10]; 1.07 fold enrichment (6-mer frequency, TF over GST control) in test [11]; 1.03 fold enrichment (6-mer frequency, TF over GST control) in test [12]. Besides, the binding signal was 1.11 fold enrichment (6-mer frequency, TF over GST control) in test [13]; 1.32 fold enrichment (6-mer frequency, TF over GST control) in [14]; 1.12 fold enrichment (6-mer frequency, TF over GST control) in test [15]; 1.2 fold enrichment (6-mer frequency, TF over GST control) in [16]; 1.2 fold enrichment (6-mer frequency, TF over GST control) in [17]; 1.02 fold enrichment (6-mer frequency, TF over GST control) in [18].
